# PMC7862700, “An all-to-all approach to the identification of sequence-specific readers for epigenetic DNA modifications on cytosine”
# Columns and labels:
# Assay in all cases: DAPPL (digital affinity profiling via proximity ligation, sequencing); 10 mM Tris-HCl pH 7.5, 50 mM NaCl, 1 mM DTT, 4% glycerol, room temperature, 30 min; GST-TFs on glutathione beads, 16-mer random dsDNA library, 0.1% formaldehyde crosslink after washing; high values mean tight binding
# Details in all cases: protein: recombinant; tags: N-terminal GST; dsDNA, one strand shown
# ERF = biological target: T1, ERF (Homo sapiens, UniProt P50548 1-548)
# T1 sequence: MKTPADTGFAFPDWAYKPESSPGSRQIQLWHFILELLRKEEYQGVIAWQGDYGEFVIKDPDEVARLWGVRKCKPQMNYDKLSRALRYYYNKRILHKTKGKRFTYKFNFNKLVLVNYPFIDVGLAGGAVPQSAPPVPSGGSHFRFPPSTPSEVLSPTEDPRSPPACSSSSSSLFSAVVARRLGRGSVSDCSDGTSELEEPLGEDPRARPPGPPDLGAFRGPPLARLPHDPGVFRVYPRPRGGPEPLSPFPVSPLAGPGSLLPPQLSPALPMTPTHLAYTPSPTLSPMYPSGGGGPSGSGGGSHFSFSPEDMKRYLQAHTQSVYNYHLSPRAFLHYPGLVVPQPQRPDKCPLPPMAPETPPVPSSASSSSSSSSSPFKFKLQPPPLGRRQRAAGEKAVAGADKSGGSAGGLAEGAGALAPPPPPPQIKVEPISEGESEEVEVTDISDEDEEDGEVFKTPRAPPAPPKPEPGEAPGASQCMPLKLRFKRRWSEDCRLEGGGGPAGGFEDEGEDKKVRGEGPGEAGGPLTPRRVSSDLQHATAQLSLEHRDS
# How it was run: (§1)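 Yeast served to express human transcription factors as GST fusions, which were then captured on glutathione beads and labelled with DNA barcodes. Pooled with a tag-only sample, they were incubated with 200 nmole of a 16-mer random double-stranded DNA library for 30 min at room temperature in Tris/NaCl/DTT/glycerol buffer, washed, crosslinked with 0.1% formaldehyde, ligated by proximity, amplified by PCR and sequenced. Dividing each hexamer's read frequency for a factor by its frequency for the tag-only sample gives the binding signal.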
# ETV3L = biological target: T2, ETV3L (Homo sapiens, UniProt Q6ZN32 1-361)
# T2 sequence: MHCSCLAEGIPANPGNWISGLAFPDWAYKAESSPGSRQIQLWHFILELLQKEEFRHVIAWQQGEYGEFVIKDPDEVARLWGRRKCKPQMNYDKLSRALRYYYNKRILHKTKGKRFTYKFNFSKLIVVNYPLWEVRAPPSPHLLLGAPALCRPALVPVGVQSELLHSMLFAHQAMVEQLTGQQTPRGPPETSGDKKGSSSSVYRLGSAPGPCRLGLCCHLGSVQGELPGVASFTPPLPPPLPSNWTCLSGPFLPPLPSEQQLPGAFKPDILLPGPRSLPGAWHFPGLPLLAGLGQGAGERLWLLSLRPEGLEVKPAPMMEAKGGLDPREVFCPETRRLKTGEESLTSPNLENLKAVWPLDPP
# How it was run: as §1
# ETS2 = biological target: T3, ETS2 (Homo sapiens, UniProt P15036 1-469)
# T3 sequence: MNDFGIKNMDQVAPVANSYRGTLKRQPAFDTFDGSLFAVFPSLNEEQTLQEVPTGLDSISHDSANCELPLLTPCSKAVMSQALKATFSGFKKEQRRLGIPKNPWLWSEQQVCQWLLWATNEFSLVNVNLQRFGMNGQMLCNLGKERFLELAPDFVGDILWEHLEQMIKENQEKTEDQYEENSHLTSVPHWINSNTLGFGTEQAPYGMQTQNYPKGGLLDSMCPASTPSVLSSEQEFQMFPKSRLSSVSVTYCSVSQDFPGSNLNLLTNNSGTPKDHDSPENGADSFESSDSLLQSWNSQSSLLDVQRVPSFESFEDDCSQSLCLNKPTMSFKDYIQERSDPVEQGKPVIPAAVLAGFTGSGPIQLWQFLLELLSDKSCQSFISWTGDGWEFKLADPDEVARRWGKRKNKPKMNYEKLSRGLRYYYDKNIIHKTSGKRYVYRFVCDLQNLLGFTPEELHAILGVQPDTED
# How it was run: as §1
# SPDEF = biological target: T4, SPDEF (Homo sapiens, UniProt O95238 1-335)
# T4 sequence: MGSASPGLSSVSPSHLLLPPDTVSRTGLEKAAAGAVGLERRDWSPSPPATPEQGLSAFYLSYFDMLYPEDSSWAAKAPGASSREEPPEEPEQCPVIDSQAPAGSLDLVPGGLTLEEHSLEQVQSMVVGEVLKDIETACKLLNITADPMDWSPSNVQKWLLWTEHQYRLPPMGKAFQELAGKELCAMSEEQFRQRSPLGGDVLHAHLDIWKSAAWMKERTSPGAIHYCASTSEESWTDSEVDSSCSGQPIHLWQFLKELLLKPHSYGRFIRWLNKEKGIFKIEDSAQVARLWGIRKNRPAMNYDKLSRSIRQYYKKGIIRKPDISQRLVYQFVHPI
# How it was run: as §1
# ETV7 = biological target: T5, ETV7 (Homo sapiens, UniProt Q9Y603 1-341)
# T5 sequence: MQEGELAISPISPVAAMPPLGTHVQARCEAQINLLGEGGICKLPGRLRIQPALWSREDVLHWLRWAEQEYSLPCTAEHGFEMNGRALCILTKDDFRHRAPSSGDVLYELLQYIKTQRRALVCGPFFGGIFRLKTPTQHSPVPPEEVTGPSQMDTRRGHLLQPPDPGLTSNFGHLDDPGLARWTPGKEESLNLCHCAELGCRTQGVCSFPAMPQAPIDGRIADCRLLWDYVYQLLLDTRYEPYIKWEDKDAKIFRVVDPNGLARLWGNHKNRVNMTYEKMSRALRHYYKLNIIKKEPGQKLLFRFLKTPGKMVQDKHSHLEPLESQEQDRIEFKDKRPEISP
# How it was run: as §1
# ELF5 = biological target: T6, ELF5 (Homo sapiens, UniProt Q9UKW6-2 1-255)
# T6 sequence: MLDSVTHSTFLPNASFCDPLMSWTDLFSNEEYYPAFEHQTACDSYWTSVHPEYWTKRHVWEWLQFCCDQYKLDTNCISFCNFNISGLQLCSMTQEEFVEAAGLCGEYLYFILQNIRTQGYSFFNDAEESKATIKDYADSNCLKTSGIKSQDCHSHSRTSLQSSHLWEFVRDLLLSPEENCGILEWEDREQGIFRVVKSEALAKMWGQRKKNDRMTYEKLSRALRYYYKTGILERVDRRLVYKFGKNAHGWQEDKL
# How it was run: as §1
# ETV3 = biological target: T7, ETV3 (Homo sapiens, UniProt P41162-2 1-143)
# T7 sequence: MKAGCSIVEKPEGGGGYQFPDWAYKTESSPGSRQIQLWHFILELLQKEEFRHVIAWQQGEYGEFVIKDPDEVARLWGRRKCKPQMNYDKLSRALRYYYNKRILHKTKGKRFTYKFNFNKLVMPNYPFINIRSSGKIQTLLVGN
# How it was run: as §1
# ETV6 = ETV6 (Homo sapiens, UniProt P41212 1-452)
# Chain of ETV6 (P41212 whole entry): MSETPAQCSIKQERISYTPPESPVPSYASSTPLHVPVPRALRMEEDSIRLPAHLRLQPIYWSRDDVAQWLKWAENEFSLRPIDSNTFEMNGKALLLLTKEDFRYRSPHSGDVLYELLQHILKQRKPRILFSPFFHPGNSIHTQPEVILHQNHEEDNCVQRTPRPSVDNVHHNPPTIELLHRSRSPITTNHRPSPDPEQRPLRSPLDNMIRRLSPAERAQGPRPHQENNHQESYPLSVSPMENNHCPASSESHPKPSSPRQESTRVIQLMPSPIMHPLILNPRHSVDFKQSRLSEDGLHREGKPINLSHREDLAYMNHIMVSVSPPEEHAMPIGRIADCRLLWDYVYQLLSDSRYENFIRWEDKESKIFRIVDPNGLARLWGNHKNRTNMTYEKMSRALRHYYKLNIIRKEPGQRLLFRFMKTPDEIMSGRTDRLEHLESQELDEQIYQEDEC
# How it was run: as §1
Sequence,binding signal (ERF),binding signal (ETV3L),binding signal (ETS2),binding signal (SPDEF),binding signal (ETV7),binding signal (ELF5),binding signal (ETV3),binding signal (ETV6)
TGTACC,"1.17 fold enrichment (6-mer frequency, TF over GST control)","1.34 fold enrichment (6-mer frequency, TF over GST control)","1.38 fold enrichment (6-mer frequency, TF over GST control)","1.47 fold enrichment (6-mer frequency, TF over GST control)","1.26 fold enrichment (6-mer frequency, TF over GST control)","1.27 fold enrichment (6-mer frequency, TF over GST control)","1.35 fold enrichment (6-mer frequency, TF over GST control)","1.28 fold enrichment (6-mer frequency, TF over GST control)"
CATGAT,"1 fold enrichment (6-mer frequency, TF over GST control)","1.13 fold enrichment (6-mer frequency, TF over GST control)","1.07 fold enrichment (6-mer frequency, TF over GST control)","1.01 fold enrichment (6-mer frequency, TF over GST control)","1.02 fold enrichment (6-mer frequency, TF over GST control)","1.1 fold enrichment (6-mer frequency, TF over GST control)","1.09 fold enrichment (6-mer frequency, TF over GST control)","1.09 fold enrichment (6-mer frequency, TF over GST control)"
ACAAAC,"1.11 fold enrichment (6-mer frequency, TF over GST control)","1.08 fold enrichment (6-mer frequency, TF over GST control)","1.22 fold enrichment (6-mer frequency, TF over GST control)","1.15 fold enrichment (6-mer frequency, TF over GST control)","1.11 fold enrichment (6-mer frequency, TF over GST control)","1.12 fold enrichment (6-mer frequency, TF over GST control)","1.09 fold enrichment (6-mer frequency, TF over GST control)","1.15 fold enrichment (6-mer frequency, TF over GST control)"
TCCGGA,"2.04 fold enrichment (6-mer frequency, TF over GST control)","2.42 fold enrichment (6-mer frequency, TF over GST control)","2.66 fold enrichment (6-mer frequency, TF over GST control)","3.16 fold enrichment (6-mer frequency, TF over GST control)","2.24 fold enrichment (6-mer frequency, TF over GST control)","3.19 fold enrichment (6-mer frequency, TF over GST control)","2.84 fold enrichment (6-mer frequency, TF over GST control)","2.7 fold enrichment (6-mer frequency, TF over GST control)"
TACTGG,"1.16 fold enrichment (6-mer frequency, TF over GST control)","1.11 fold enrichment (6-mer frequency, TF over GST control)","1.08 fold enrichment (6-mer frequency, TF over GST control)","1.05 fold enrichment (6-mer frequency, TF over GST control)","1.12 fold enrichment (6-mer frequency, TF over GST control)","1.04 fold enrichment (6-mer frequency, TF over GST control)","1.11 fold enrichment (6-mer frequency, TF over GST control)","1.15 fold enrichment (6-mer frequency, TF over GST control)"
CCCGGA,"2.32 fold enrichment (6-mer frequency, TF over GST control)","2.8 fold enrichment (6-mer frequency, TF over GST control)","2.98 fold enrichment (6-mer frequency, TF over GST control)","3.97 fold enrichment (6-mer frequency, TF over GST control)","2.48 fold enrichment (6-mer frequency, TF over GST control)","3.77 fold enrichment (6-mer frequency, TF over GST control)","3.23 fold enrichment (6-mer frequency, TF over GST control)","2.89 fold enrichment (6-mer frequency, TF over GST control)"
CTCGTG,"1.12 fold enrichment (6-mer frequency, TF over GST control)","1.01 fold enrichment (6-mer frequency, TF over GST control)","1.13 fold enrichment (6-mer frequency, TF over GST control)","1.07 fold enrichment (6-mer frequency, TF over GST control)","1.12 fold enrichment (6-mer frequency, TF over GST control)","1.11 fold enrichment (6-mer frequency, TF over GST control)","1.08 fold enrichment (6-mer frequency, TF over GST control)","1.02 fold enrichment (6-mer frequency, TF over GST control)"
ACCTCA,"1.23 fold enrichment (6-mer frequency, TF over GST control)","1.29 fold enrichment (6-mer frequency, TF over GST control)","1.21 fold enrichment (6-mer frequency, TF over GST control)","1.09 fold enrichment (6-mer frequency, TF over GST control)","1.04 fold enrichment (6-mer frequency, TF over GST control)","1.11 fold enrichment (6-mer frequency, TF over GST control)","1.18 fold enrichment (6-mer frequency, TF over GST control)","1.17 fold enrichment (6-mer frequency, TF over GST control)"
CCTCAT,"1.32 fold enrichment (6-mer frequency, TF over GST control)","1.37 fold enrichment (6-mer frequency, TF over GST control)","1.29 fold enrichment (6-mer frequency, TF over GST control)","1.31 fold enrichment (6-mer frequency, TF over GST control)","1.25 fold enrichment (6-mer frequency, TF over GST control)","1.58 fold enrichment (6-mer frequency, TF over GST control)","1.32 fold enrichment (6-mer frequency, TF over GST control)","1.39 fold enrichment (6-mer frequency, TF over GST control)"
ACCTAT,"1.26 fold enrichment (6-mer frequency, TF over GST control)","1.16 fold enrichment (6-mer frequency, TF over GST control)","1.2 fold enrichment (6-mer frequency, TF over GST control)","1.25 fold enrichment (6-mer frequency, TF over GST control)","1.25 fold enrichment (6-mer frequency, TF over GST control)","1.11 fold enrichment (6-mer frequency, TF over GST control)","1.17 fold enrichment (6-mer frequency, TF over GST control)","1.16 fold enrichment (6-mer frequency, TF over GST control)"
ATGTCA,"1.2 fold enrichment (6-mer frequency, TF over GST control)","1.2 fold enrichment (6-mer frequency, TF over GST control)","1.2 fold enrichment (6-mer frequency, TF over GST control)","1.1 fold enrichment (6-mer frequency, TF over GST control)","1.02 fold enrichment (6-mer frequency, TF over GST control)","1.09 fold enrichment (6-mer frequency, TF over GST control)","1.12 fold enrichment (6-mer frequency, TF over GST control)","1.11 fold enrichment (6-mer frequency, TF over GST control)"
AGTTTC,"1.22 fold enrichment (6-mer frequency, TF over GST control)","1.33 fold enrichment (6-mer frequency, TF over GST control)","1.3 fold enrichment (6-mer frequency, TF over GST control)","1.19 fold enrichment (6-mer frequency, TF over GST control)","1.29 fold enrichment (6-mer frequency, TF over GST control)","1.65 fold enrichment (6-mer frequency, TF over GST control)","1.36 fold enrichment (6-mer frequency, TF over GST control)","1.29 fold enrichment (6-mer frequency, TF over GST control)"
TGCCCG,"1.13 fold enrichment (6-mer frequency, TF over GST control)","1.16 fold enrichment (6-mer frequency, TF over GST control)","1.26 fold enrichment (6-mer frequency, TF over GST control)","1.28 fold enrichment (6-mer frequency, TF over GST control)","1.34 fold enrichment (6-mer frequency, TF over GST control)","1.19 fold enrichment (6-mer frequency, TF over GST control)","1.24 fold enrichment (6-mer frequency, TF over GST control)","1.19 fold enrichment (6-mer frequency, TF over GST control)"
GTTTGA,"1.23 fold enrichment (6-mer frequency, TF over GST control)","1.11 fold enrichment (6-mer frequency, TF over GST control)","1.26 fold enrichment (6-mer frequency, TF over GST control)","1.11 fold enrichment (6-mer frequency, TF over GST control)","1.24 fold enrichment (6-mer frequency, TF over GST control)","1.17 fold enrichment (6-mer frequency, TF over GST control)","1.24 fold enrichment (6-mer frequency, TF over GST control)","1.28 fold enrichment (6-mer frequency, TF over GST control)"
AAATTA,"1.26 fold enrichment (6-mer frequency, TF over GST control)","1.31 fold enrichment (6-mer frequency, TF over GST control)","1.27 fold enrichment (6-mer frequency, TF over GST control)","1.18 fold enrichment (6-mer frequency, TF over GST control)","1.32 fold enrichment (6-mer frequency, TF over GST control)","1.24 fold enrichment (6-mer frequency, TF over GST control)","1.29 fold enrichment (6-mer frequency, TF over GST control)","1.25 fold enrichment (6-mer frequency, TF over GST control)"
